Results on nine compounds are retold here after PubChem BioAssay.

Where “and” joins values, the source holds several entries; their conditions need not be identical. Equal entries are not always repeated. For some assays here: Measured potencies and affinities stand elsewhere. Calls of active or inactive are those of the source.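 Rule for the calls, unless noted: active = compounds killing one labelled cell type while sparing the other, by normalised counts and ratio limits, not self-fluorescent; inactive = the rest.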

The nature of assay [1]: EMT-state selective cytotoxicity in co-culture – imaging, PC-3E GFP, TEM4-18 mCherry, primary screen (AID 1345086).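 For all read-outs here: cells exposed to compound for 72 h before imaging.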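 For red/green cell ratio (normalised): normalised mesenchymal count divided by normalised epithelial count so high means epithelial killing.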 Particulars: PC-3E GFP / TEM4-18 mCherry co-culture, imaging cell counts, at 1 µM; for red/green cell ratio (normalised): actives lie on both sides.
The test system of assay [2] is Aerobactin synthetase IucA (Klebsiella pneumoniae hvKP1). The assay can be described thus: IucA enzyme inhibition, primary screen, biochemical, Spectrum library (AID 1346200; call rule not given here;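 note: 100% = wells without compound and 0% = wells lacking enzyme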). Particulars: malachite green pyrophosphate, A620, at 8 µM, stronger effect = lower value.
The target in assay [3] is Mitogen-activated protein kinase 7 (Homo sapiens) (UniProt Q13164). Description: Gal4-ERK5 driven luciferase induction – cell-based, HTS, primary screen (AID 1508626;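 active = luciferase signal above three times the same-plate solvent-only control wells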;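 note: luciferase driven by Gal4-ERK5 fusion binding five Gal4 sites before minimal TATA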). Particulars: HeLa Gal4-ERK5 transactivation, 18 h, at 5 µM, stronger effect = higher value.
Assay [4] can be described thus: blockers of polyQ-driven CASP3 activation – cell-based (AID 1583). Particulars: polyglutamine-induced caspase-3 activation, cell assay; stronger effect = higher value;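 tested at 10 µM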.
Assay [5] in a line: yeast 75Q aggregation reduction – 75Q-TubU reporter (AID 1593). Particulars: Yeast 75Q polyglutamine aggregation reporter.
The nature of assay [6]: restoration of touch response, mutant HTT neurons – whole organism, C. elegans mechanosensory neurons, N-terminal huntingtin (AID 1599). Conditions: C. elegans polyQ-huntingtin mechanosensory neurons, stronger effect = higher value.
Assay [7] is described as follows: blockers of cytochrome c efflux from mitochondria – biochemical, purified mitochondria (AID 1603).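 Note: mouse liver mitochondria challenged with calcium chloride; signal normalized to the plate average as 100%.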 Particulars: stronger effect = lower value.
Assay [8] is described as follows: polyglutamine aggregate formation blockers (AID 1604). Conditions: polyglutamine-induced protein aggregation inhibition assay; stronger effect = higher value; tested at 2.5 µM.
Assay [9] in a line: glutamate transport activators, MN-1 cells, MN-1 cell line (AID 1612).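 Note: tested at 1 µM final; 0% = mean of DMSO vehicle wells on each plate; positive means more glutamate uptake than control and negative means less.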 Conditions: MN-1 motor neuron cells, stronger effect = higher value.
Assay [10] is described as follows: 75Q-TubH aggregate inhibition, S. cerevisiae, yeast (AID 1616). Particulars: S. cerevisiae 75Q-TubH polyglutamine aggregation suppression; stronger effect = higher value.
Assay [11] is described as follows: P. berghei load reduction in hepatocytes – cell-based, HepG2, luciferase luminescence, HepG2 viability, primary screen (AID 624349; in the data active = parasite load remaining mostly below about 12%, no sharp cut-off; inactive = mostly above about 10%;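 note: 100% = mean of DMSO negative control wells on the same plate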). Particulars: P. berghei liver stage in HepG2, luciferase luminescence, concentration not given here; parasite load remaining: stronger effect = lower value; viability: measured here: HepG2 viability without parasites.
A short description of assay [12]: viability loss with induced miR-34 in A549 – imaging, A549 dox-inducible miR-34, nuclei and caspase counts, primary screen (AID 1347080;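 active = compounds whose cell count with miR-34 switched on is under 0.7 times the count with it off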). Conditions: A549 miR-34 inducible, Hoechst nuclei count, 48 h.
[13] abbreviates: counts scaled to control wells, 1 = unselective.
Where [14] appears, read: measured here: epithelial PC-3E GFP cell survival.
The mark [15] stands for this setting: measured here: mesenchymal TEM4-18 mCherry cell survival.
The mark [16] stands for this setting: measured here: relative caspase fold change +Dox/-Dox.
Where [17] appears, read: measured here: total cells with miR-34 induction, stronger effect = lower value.
The mark [18] stands for this setting: measured here: total cells without miR-34 induction.

Chain of Mitogen-activated protein kinase 7 (Homo sapiens) (Q13164 whole entry, looked up, the tested form may be a part): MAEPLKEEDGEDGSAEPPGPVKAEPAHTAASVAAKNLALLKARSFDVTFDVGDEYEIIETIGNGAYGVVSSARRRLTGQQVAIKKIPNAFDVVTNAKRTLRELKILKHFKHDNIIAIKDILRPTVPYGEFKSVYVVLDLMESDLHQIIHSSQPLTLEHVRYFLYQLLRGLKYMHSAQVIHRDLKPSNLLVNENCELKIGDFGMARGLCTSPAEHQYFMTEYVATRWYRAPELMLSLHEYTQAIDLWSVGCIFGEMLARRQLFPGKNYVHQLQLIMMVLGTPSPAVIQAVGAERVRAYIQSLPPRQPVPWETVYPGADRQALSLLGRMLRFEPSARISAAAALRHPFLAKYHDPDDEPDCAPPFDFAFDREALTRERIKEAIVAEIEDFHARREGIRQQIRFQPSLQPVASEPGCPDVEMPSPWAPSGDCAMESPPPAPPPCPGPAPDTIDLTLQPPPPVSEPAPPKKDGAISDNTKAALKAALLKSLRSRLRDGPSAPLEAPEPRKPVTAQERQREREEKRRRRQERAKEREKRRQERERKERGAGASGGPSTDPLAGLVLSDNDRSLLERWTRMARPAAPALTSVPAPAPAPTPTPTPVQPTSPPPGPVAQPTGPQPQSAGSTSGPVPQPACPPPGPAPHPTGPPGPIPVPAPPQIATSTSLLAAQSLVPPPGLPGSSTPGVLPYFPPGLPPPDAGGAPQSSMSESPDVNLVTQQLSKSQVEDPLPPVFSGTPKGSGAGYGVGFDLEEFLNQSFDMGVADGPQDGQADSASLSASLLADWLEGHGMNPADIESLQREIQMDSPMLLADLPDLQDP

As to `C[N+]1(C)CCc2cc3c(cc2[C@H]1C1OC(=O)c2c1ccc1c2OCO1)OCO3` (stereo partly drawn), the red/green cell ratio (normalised) in assay [1] (setting [13]) is 0.88 (inactive). For the same compound, the results for the normalised cell number in [1] (setting [14]) and in assay [1] (setting [15]) were 1.35 and 1.18, respectively. Besides, in assay [2], the activity remaining is 129% (inactive).

As to `CC1(C)C(=O)C=C[C@@]2(C)C1=C(O)C(=O)[C@]1(C)C2CC[C@@]2(C)[C@H](c3ccoc3)C[C@H]3O[C@]321` (stereo partly drawn), the red/green cell ratio (normalised) in assay [1] is 1.22 (inactive). Also, the normalised cell number in assay [1] (setting [14]) is 0.97; in assay [1] (setting [15]), 1.19. In assay [2], the activity remaining is 116% (inactive).

With `CC(=O)O[C@@H]1C[C@@]2(C)[C@H](c3ccoc3)C[C@H]3O[C@]32[C@]2(C)C(=O)C(O)=C3C(C)(C)C(=O)C=C[C@]3(C)C12` (stereo partly drawn), in [1], the red/green cell ratio (normalised) was 0.93 (inactive). Besides, the normalised cell number in [1] (setting [14]) stood at 0.15; in [1] (setting [15]) it was 0.14. Besides, the activity remaining in assay [2] was 102% (inactive).

Take `COC(C)(C)CCC[C@H](C)C/C=C/C(C)=C/C(=O)OC(C)C`: in assay [1], the red/green cell ratio (normalised) was 0.86 (inactive). The normalised cell number in [1] (setting [14]) is 1.2; in assay [1] (setting [15]), 1.03. Also, the activity remaining in assay [2] is 109% (inactive). Further, the luciferase signal in [3] is 72 AU (inactive).

With `CC(=O)OC1CC[C@@]2(C)C(CCC3C2CC[C@]2(C)C(C4=CC(=O)OC4)C(OC(C)=O)CC32O)C1` (stereo partly drawn), in assay [1] (setting [13]), the red/green cell ratio (normalised) was 0.21 (inactive). In addition, the normalised cell number stood at 0.16 in [1] (setting [14]) and 0.03 in assay [1] (setting [15]). In addition, the activity remaining in [2] was 109% (inactive).

For orientation: inhibition means the drop in the measured response relative to a control, in per cent. One may read the viability as a read-out of living cells in per cent, often relative to untreated cells. As to `C=CCN1CC[C@]23c4c5ccc(O)c4OC2C(=O)CC[C@@]3(O)[C@H]1C5` (stereo partly drawn), the inhibition in assay [4] is -6.59%. The score in assay [5] worked out at 1.27. Besides, in assay [6], the rescue above control was -8.32. Further, in assay [7], the cytochrome c release ratio turned out to be 1.12. This compound showed an inhibition of aggregation in assay [8] of 68.2%. The glutamate uptake change in assay [9] was -6.41%. The aggregation suppression score in [10] is 1.13. The parasite load remaining in [11] was 96.1% (inactive) and 54.5% (inactive). The viability in [11] was 79.4% and 88.1%. In addition, the red/green cell ratio (normalised) in assay [1] was 1.09 (inactive). Moreover, the normalised cell number in assay [1] (setting [14]) was found to be 1.09; in assay [1] (setting [15]) it was 1.19. Also, the activity remaining in assay [2] is 92.9% (inactive). Besides, the fold change was 0.923 (inactive) in assay [12] (stronger effect = lower value) and 2.03 in assay [12] (setting [16]). The results for the cell count in [12] (setting [17]) and in [12] (setting [18]) were 11800 and 12800, respectively.

With `C[C@@H]1O[C@@H](O[C@H]2C[C@@H](O)[C@]3(CO)C4C(CC[C@]3(O)C2)[C@@]2(O)CC[C@H](C3=CC(=O)OC3)[C@@]2(C)C[C@H]4O)[C@H](O)[C@H](O)[C@H]1O` (stereo partly drawn), the inhibition in assay [4] was determined as 78.5%. Also, the score in assay [5] is 1.02. Moreover, the rescue above control in assay [6] was 3.58. Also, the cytochrome c release ratio in assay [7] turned out to be 1.01. Moreover, the inhibition of aggregation in [8] amounted to 75%. In assay [9], the glutamate uptake change is -21.6%. Also, the aggregation suppression score in assay [10] was 1.24. For the same compound, in assay [11], the parasite load remaining was 242% (inactive) and -0.205% (inactive). In addition, in [11], the viability is 38.6% and 15.3%. The red/green cell ratio (normalised) in assay [1] is 0.13 (inactive). The values for the normalised cell number in assay [1] (setting [14]) and in assay [1] (setting [15]) were 0.14 and 0.02, respectively. The activity remaining in assay [2] was 122% (inactive). In addition, the fold change in assay [12] (stronger effect = lower value) was 0.536 (active); in assay [12] (setting [16]), 2.2. Further, the cell count in assay [12] (setting [17]) came out at 195; in assay [12] (setting [18]), 364.

`C[N+](C)(C)CC(=O)[O-]`: the inhibition in assay [4] turned out to be 4.44%. The compound also registered a score in assay [5] of 1.09. For the same compound, in assay [6], the rescue above control was determined as 5.21. The cytochrome c release ratio in [7] amounted to 1.34. Besides, the inhibition of aggregation in assay [8] came out at 61.8%. For the same compound, the glutamate uptake change in [9] came out at 21.6%. For the same compound, the aggregation suppression score in assay [10] was determined as 0.998. In addition, the parasite load remaining in assay [11] was 57.1% (inactive) and 50.8% (inactive). Moreover, the viability in assay [11] was 76.9% and 89.4%. Moreover, the red/green cell ratio (normalised) in [1] is 1.27 (inactive). The figures for the normalised cell number in assay [1] (setting [14]) and in assay [1] (setting [15]) were 1.09 and 1.39, respectively. The activity remaining in [2] is 124% (inactive). The fold change in [12] (stronger effect = lower value) is 0.862 (inactive); in [12] (setting [16]) it was 4.05. Besides, the cell count was 11400 in assay [12] (setting [17]) and 13200 in assay [12] (setting [18]).

Regarding `C[C@]12CCC(=O)C=C1C=CC1C2CC[C@@]2(C)C1CC[C@@]2(O)CCC(=O)O` (stereo partly drawn), the parasite load remaining in assay [11] was 99.8% (inactive) and 46.1% (inactive). Further, in [11], the viability is 62.7% and 93.1%. The red/green cell ratio (normalised) in assay [1] is 1.24 (inactive). The values for the normalised cell number in assay [1] (setting [14]) and in assay [1] (setting [15]) were 0.95 and 1.17, respectively. In addition, in assay [2], the activity remaining was 110% (inactive). Further, the figures for the fold change in assay [12] (stronger effect = lower value) and in [12] (setting [16]) were 0.912 (inactive) and 3.05, respectively. Moreover, the cell count amounted to 12000 in [12] (setting [17]) and 13100 in [12] (setting [18]). In addition, the luciferase signal in assay [3] is 60 AU (inactive).
